Compounds with a hit are over-represented: about 5.8% of the library has one in this group of screens.
GBA mod: alters purified human glucocerebrosidase activity; Potency, µM; purified enzyme, resorufin glucoside fluorescence (screen aimed at inhibitors), 20 min; 48,000 tested, 1.1% active; AID 360; P04062; in the data active = potency below about 15 µM; inconclusive = mostly about 16 µM to 33 µM;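 note: the screen sought inhibitors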
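Normal human glucocerebrosidase (0.2 nM final) was assayed with resorufin β-D-glucopyranoside (30 uM final) in 50mM citric acid/KH2PO4, 10mM sodium taurocholate, 0.01% tween-20, pH 5.9. Compounds were titrated; fluorescence (Ex 548, Em 600) read after 20 min at RT.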
Bst PK mod: modulators of Bacillus stearothermophilus pyruvate kinase; purified pyruvate kinase, luminescence ATP production; ribose 5-phosphate activator present at AC10; Potency, µM; 51,000 tested, 1.2% active; AID 361; in the data active = potency below about 11 µM; inconclusive = mostly about 12 µM to 25 µM;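 the screen sought inhibitors and activators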;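 note: scaled between full activation by ribose 5 phosphate and full inhibition by luteolin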
HEK293 cAMP ctrl: counter-screen for TSHR agonists: cAMP increase in parental HEK293; Potency, µM (series often up to 57.1 µM), for the others: at the top dose activation, most hits filed as activators; parental HEK293 CNG cAMP sensor, membrane potential fluorescence; 73,000 tested, 2.5% active; note: % of control where 0% means no effect; nearly all actives have a fitted effect of over 55% in size
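Parental HEK 293 cells stably expressing a cAMP-gated CNG channel were loaded with membrane potential dye containing 100 uM RO 20-1724 for 60 min. Compound added for 30 min; depolarization read as fluorescence intensity at 590 nm.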
TSHR agonist: activates the human thyroid stimulating hormone receptor. HEK293-CNG-TSHR cells (CNG channel as cAMP sensor), membrane potential dye, cAMP. Potency, µM (series often up to 57.1 µM), for inactives: at the top dose activation, hits mostly activators. 73,000 tested, 0.48% active. AID 926; active = well fitted activation curve with a large enough effect in the main read-out, with a control signal flat, not every such curve was filed as active; inconclusive = small, poorly fitted or top-dose-only effect, or a change in a side signal; inactive = no such curve, though single readings can be large or run the other way; % of control where 0% means no effect;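 note: the control signal comes from parental cells without the receptor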
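HEK 293 cells stably expressing TSHR and a modified CNG channel, with CNG-only parental cells as counterscreen, were preloaded 60 min at room temperature with membrane potential dye containing 100 uM RO 20-1724. Compound exposure was 30 min, and depolarization was read as fluorescence at 590 nm.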
Luciferase inh: firefly luciferase inhibition | purified firefly luciferase, luminescence, 8 min | AID 411 | Potency, µM (doses to about 57.1 µM), without a hit: at the highest dose activity change, negative = inhibition, hits mostly inhibitors | 72,000 tested, 2.2% active; note: % is set by controls: 0 for no effect and ±100 for the full control effect; nearly all actives have a fitted effect of over 40% in size
Target sequence (P08659 whole entry, looked up): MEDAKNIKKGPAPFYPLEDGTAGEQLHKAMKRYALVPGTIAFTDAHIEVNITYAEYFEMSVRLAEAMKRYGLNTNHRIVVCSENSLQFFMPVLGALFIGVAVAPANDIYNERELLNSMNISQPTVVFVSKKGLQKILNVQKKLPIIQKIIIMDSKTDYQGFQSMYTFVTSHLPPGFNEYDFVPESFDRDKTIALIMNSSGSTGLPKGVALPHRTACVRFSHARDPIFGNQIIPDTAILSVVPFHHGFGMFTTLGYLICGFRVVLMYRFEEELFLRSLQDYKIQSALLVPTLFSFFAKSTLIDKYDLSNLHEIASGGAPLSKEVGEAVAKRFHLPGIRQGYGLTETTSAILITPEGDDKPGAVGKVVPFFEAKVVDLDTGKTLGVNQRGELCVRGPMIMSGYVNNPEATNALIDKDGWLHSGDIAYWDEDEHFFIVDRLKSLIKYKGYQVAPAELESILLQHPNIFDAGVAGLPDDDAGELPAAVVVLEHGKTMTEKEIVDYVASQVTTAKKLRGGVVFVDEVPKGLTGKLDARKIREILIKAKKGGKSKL
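qHTS concentration-response profiling: light output of P. pyralis luciferase with luciferin and 10 uM ATP, imidazole buffer pH 7.2. Read by luminescence after 8-min room-temperature incubation.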
An asterisk follows results filed as active; i = inactive; u = inconclusive; x = no result shown; [ ] = another dose, or the depositor's remark. Unless noted, calls come from the whole dose curve; as a rule, active = well fitted curve in the direction sought with a large enough effect; inconclusive = small, poorly fitted or top-dose-only effect, or another doubt; inactive = no such curve, though single readings can be large; an effect the other way counts as inactive or inconclusive. Potency is the fitted concentration of half-maximal effect.

SMILES | GBA mod | Bst PK mod | HEK293 cAMP ctrl | TSHR agonist | Luciferase inh
O=C(CSc1nnc(-c2ccc(Cl)s2)o1)N1CCCc2ccccc21 | >77 | >57 | 4µM* | u | -2%
Cc1ccccc1-c1nc(N2CCOCC2)c2ccccc2n1 | x | x | u | u | 1%[2.29 µM]
CN(Cc1ccco1)c1ncnc2ccc(-c3ccc4c(c3)OCO4)cc12 | x | x | 16µM* | u | 0%[2.29 µM]
Cc1nc2cncnc2n(Cc2ccccc2Cl)c1=O | x | x | 41%[0.457 µM] | 38% | 1%[11.4 µM]
c1cn2c(NC3CCCC3)c(-c3ccc(N4CCOCC4)cc3)nc2cn1 | x | x | -5% | -7% | 2.5µM*
CCCNC(=O)OC[C@@H]1O[C@H](CCO/N=C\[C@@H](OC)[C@H](C)/C=C\CC(=O)OC)C=C[C@@H]1Oc1ccc(OC)cc1 | x | x | 17%[11.4 µM] | 11%[11.4 µM] | -2%[11.4 µM]
O=C(Nc1nc2c(s1)CCCC2)c1ccc2ncsc2c1 | x | x | u | u | 3.2µM*
CCn1c(SCC(=O)N2CCN(c3ccccc3)CC2)nc2c(c1=O)SC(C)C2 (stereo not given) | x | x | 25µM* | u | 2%
NC(=O)c1ccc(-c2ncc(-c3ccccc3)o2)cc1 | >77 | 4* | 7% | 6%[11.4 µM] | 13µM*
O=C(Nc1ccncc1)c1ccc2c(c1)OCCO2 | x | x | 22% | -2% | u
O=C(OCCOc1ccccc1Cl)c1ccc(-n2cnnn2)cc1 | >77 | >57 | 40µM* | u | -8%
Cc1ccc(C(=O)c2coc3ccc(O)c(CN4CCN(C)CC4)c23)cc1 | i | >57 | 13µM* | u | 3%
C/C=C/c1ccc(OCCSc2nc(C)cc(=O)[nH]2)c(OC)c1 | >77 | x | -4% | 16% | -22%
CN(C)c1ncnc2ccc(-c3ccccc3C(F)(F)F)cc12 | x | x | u | u | 3%[2.29 µM]
COCCN(C(=O)Cn1nnc2ccccc21)C(C(=O)NC1CCCC1)c1cccc(OC)c1OC (stereo not given) | >77 | >57 | 20µM* | u | 1%
Cc1nnc(NC(=O)c2ccc3c(c2)C(=O)N(CC2CCCO2)C3=O)s1 (stereo not given) | >77 | x | u | u | -21%
O=c1c(-c2cccs2)nc2cnc(N3CCOCC3)nc2n1-c1ccccc1 | x | x | 26% | 4% | 0%[11.4 µM]
O=C(O)[C@@H]1[C@@H]2O[C@H]([C@@H](Br)[C@H]2Br)[C@H]1C(=O)O | x | x | u | u | 3%[11.4 µM]
Clc1ccc(Cn2nnc(-c3ccc(CN4CCOCC4)cc3)n2)cc1 | x | x | 32µM* | u | -2%
O=C(NCCCCN1CCCC1)c1ccc(-n2c(=O)c(=O)[nH]c3ccccc32)cc1 | x | x | -19% | -1% | x
CCc1nnc(NC(=O)c2ccc(S(=O)(=O)N(CC)Cc3ccccc3)cc2)o1 | 14* | >57 | 1% | 1% | -1%
O=C(O)/C(Cc1ccc([N+](=O)[O-])cc1)=N/O | x | x | 10%[11.4 µM] | -1%[11.4 µM] | 0%[11.4 µM]
CC(C)Oc1ccc(C(=O)Nc2ccc(N(C)C)cc2)cc1 | x | x | 0%[11.4 µM] | -2%[11.4 µM] | 3.2µM*
CCCn1c(C)nc2c(c1=O)c1nc3ccccc3nc1n2CCC1=CCCCC1 | >77 | >57 | 20µM* | u | -2%
COc1ccc(C(=O)N2CCC3(CCCN(c4ccncc4)C3)CC2)cc1 | x | x | 13µM* | u | 0%[11.4 µM]
SMILES | GBA mod | Bst PK mod | HEK293 cAMP ctrl | TSHR agonist | Luciferase inh
CC1(N)CCC(C(C)(C)N)CC1 (stereo not given) | x | x | -4% | 2% | x
N[C@@H](Cc1cccc([N+](=O)[O-])c1)C(=O)O | x | x | 5%[11.4 µM] | -4%[11.4 µM] | 1%[11.4 µM]
COc1ccc(-c2cc(CCCC(=O)NCCc3ccc(OC)cc3OC)no2)cc1 | >77 | >57 | u | u | -10%
O=C(OCC(=O)c1c[nH]c2ccccc12)c1ccco1 | >77 | u | -10% | -2%[11.4 µM] | 16µM*
CN[C@@H]1[C@H](O[C@H]2[C@@H](O[C@@H]3[C@@H](O)[C@@H](O)[C@@H](N=C(N)N)[C@@H](O)[C@@H]3N=C(N)N)O[C@@H](C)[C@]2(O)CO)O[C@H](CO)[C@@H](O)[C@@H]1O | x | x | 4%[25.6 µM] | -27%[25.6 µM] | 5%[25.5 µM]
CO[C@@H]1COC(=O)[C@H](COCc2ccccc2)NC(=O)C/C=C\[C@@H](C)[C@H](OC)COC(=O)[C@@H](C)NC(=O)C/C=C\[C@H]1C | x | x | 14%[11.4 µM] | x | 1%[11.4 µM]
CCC/C=C(\CCC)C(NP(=O)(c1ccccc1)c1ccccc1)c1ccc(C(F)(F)F)cc1 (stereo not given) | x | x | 4µM* | u | x
COc1ccc(NC(=O)c2ccc3c(c2)OCO3)cc1Cl | >77 | x | 16% | 5% | 3.2µM*
O=C(c1cc(C(F)(F)F)cc(C(F)(F)F)c1)N1CCC2(CC1)CCN(c1ccccn1)CC2 | x | x | 16µM* | u | -1%[11.4 µM]
O=C(O)c1ccccc1/C=N\N=C1c2ccccc2-c2ccccc21 | x | x | -3%[11.4 µM] | -2%[11.4 µM] | 0%[11.4 µM]
Cc1cc(NC(=O)COC(=O)c2cccc(S(=O)(=O)N3CCOCC3)c2)no1 | >77 | >57 | 2% | -3% | 4%
CC(C)[C@@H]1NC(=O)[C@H](CCCCN)NC(=O)[C@H](Cc2c[nH]c3ccccc23)NC(=O)[C@H](Cc2ccc(O)cc2)NC(=O)[C@H](C)N(C)C(=O)[C@H](Cc2ccccc2)NC1=O | x | x | 3% | 3% | 0%
COc1ccc(-c2noc(-c3ccccc3C(=O)NCc3ccco3)n2)cc1OC | >77 | >57 | 27% | 43% | -8%
O=C(CSc1nnc(-c2ccc(Cl)cc2)n1Cc1ccco1)c1cccs1 | u | >57 | 16µM* | u | -8%
COC(=O)c1ccc(C(/C=C/[C@@H](C)C(=O)N(C)C)NC(=O)OCc2ccccc2)cc1 (stereo not given in full) | x | x | 11% | 17% | x
Cc1ccc(-c2csc(=S)n2CC(=O)OCC(=O)NCc2ccco2)cc1 | >77 | >57 | 32µM* | u | -1%
Cc1ccc2c(c1)c1ncnc(N3CCOCC3)c1n2C | u | x | 16% | 18% | -29%
Cc1cnc(CNc2cc(-c3ccc(N(C)C)cc3)ncn2)cn1 | x | x | 3% | 7% | -6%[2.29 µM]
O=[N+]([O-])c1ccc(C2=Nn3c(nnc3-c3ccc(Cl)cc3)SC2)o1 | x | x | -24%[11.4 µM] | -4%[11.4 µM] | 5%[11.4 µM]
O=c1c(-c2cc(F)cc(F)c2)nc2cnc(N3CCOCC3)nc2n1C[C@H]1CCCO1 | x | x | 3%[2.29 µM] | 2% | 0%[11.4 µM]
CCCn1c(N2CCN(S(=O)(=O)Cc3ccccc3)CC2)nc2ccccc21 | >77 | >57 | 25µM* | u | 5%
CCOc1ccccc1NC(=O)N1CCCC1C(=O)Nc1nnc(CC)s1 (stereo not given) | >77 | >57 | 6% | 5% | -3%
O=C(COC(=O)C1CC1)c1c[nH]c2ccccc12 | >77 | >57 | 3% | 1% | -2%
COC(=O)[C@@]1(Cc2ccc(OC)cc2)[C@H]2c3cc(C(=O)N(C)C)n(Cc4ccc(C(F)(F)F)nc4)c3C[C@H]2CN1C(=O)c1ccccc1 | x | x | 6.3µM* | u | x
COC(=O)CSc1nnc(-c2cccs2)n1-c1ccc(Cl)cc1 | x | >57 | 23% | 17% | 4%
COc1ccc(-c2nc(C#N)c(NCCc3ccccc3)o2)cc1OC | >77 | i | 7% | -19% | 13µM*
Cc1nnc(SCc2nnc(-c3ccccc3Br)o2)n1-c1ccccc1 | >77 | >57 | 7% | -7%[11.4 µM] | 0%
CNC(=O)[C@H](C)[C@@H]1C[C@@]1(C)[C@@H](NC(=O)OCc1ccccc1)c1ccccc1 | x | x | 12% | 16% | x
Nc1nc2ccc(N3CCOCC3)cc2s1 | >77 | i | -1% | -2% | 16µM*

Compound activity deposited in PubChem BioAssay by National Center for Advancing Translational Sciences (NCATS).
